From PubChem BioAssay (NCI) come the findings set out here.

The panel holds about 79,000 compounds, 15% with a hit somewhere; the sample as a whole holds those more often. Values without a mark were called inactive. The source made the active and inactive calls. No stated cut-off is given here; in the data, active means growth inhibition above about 70%; inactive means the rest.

The first test in a line: NCI Yeast Anticancer Drug Screen. Data for the mec2-1 strain (AID 157). As to conditions: S. cerevisiae mec2-1 strain, at 5.0 µM (retest, dose inferred, filed as 0.5), hits give high values. The method, boiled down: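 Each compound was tested on mec2-1 yeast, a strain altered in DNA damage repair or cell cycle control. Growth inhibition is reported relative to vehicle.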
With `Cc1ccccc1N1C(=O)C(=O)c2cccc(C)c21`, the growth inhibition is 0%.

With `Nc1n[nH]c(=O)c2cccnc12`, the growth inhibition is 2%.

For `CCCCNCCCNCCCNC(=O)c1csc(-c2csc(CCNC(=O)C(NC(=O)C(C)C(O)C(C)NC(=O)C(NC(=O)c3nc(C(CC(N)=O)NCC(N)C(N)=O)nc(N)c3C)C(OC3OC(CO)C(O)C(O)C3OC3OC(CO)C(O)C(OC(N)=O)C3O)c3cnc[nH]3)C(C)O)n2)n1` (stereo not given), the growth inhibition is 98% (active).

Regarding `c1ccc(-c2ccc(-c3cnc(-c4ccc(-c5ccccc5)cc4)o3)cc2)cc1`, the growth inhibition is 3%.

As for `CN(C)C=Nc1ccc2nonc2c1`, the growth inhibition was -15%.

As for `COC(=O)C(CCC(=O)Cc1ccccc1)N1C(=O)c2ccccc2C1=O` (stereo not given), the growth inhibition is 1%.

On to `O=S(=O)(Nc1ccccc1)c1ccccc1CC(O)(c1ccccc1)c1ccccc1`, for which the growth inhibition is 67%.

Take `O=C1OC(=O)C2C=CC=CC12` (stereo not given): the growth inhibition is -1%.

As for `CCOC(=O)N/N=C/c1ccc([N+](=O)[O-])o1`, the growth inhibition was 2%.

Turning to `CN=C(N)N/N=C(\C)c1ccc2c(ccc3ccccc32)c1`, the growth inhibition is 14%.

Regarding `O=C(C(/C=N/C(=S)NCc1ccccc1)=C(/O)c1ccccc1)c1ccccc1`, the growth inhibition is -1%.

As for `Cc1nc(Nc2ccc(Cl)cc2)sc1C(=O)Nc1cccc2c(=O)[nH][nH]c(=O)c12`, the growth inhibition is 6%.

In the case of `Cc1c2ccccc2c(C)c2c1cc(F)c1ccccc12`, the growth inhibition is 43%.

For the compound `CC1=C(C(=O)Nc2ccccc2)C(c2cc(Cl)cc(Cl)c2)C(C(=O)Nc2ccccc2)=C(C)N1`, the growth inhibition was 19%.

Turning to `O=[N+]([O-])/C(Br)=C\c1ccc([N+](=O)[O-])cc1`, the growth inhibition was 4%.

As to `CC1=CC(C)(C)Nc2cc(N)ccc21`, the growth inhibition was -49%.

Turning to `Fc1ccc2nncc(SCc3ccccc3)c2c1`, the growth inhibition was 10%.

Consider `CN(C)c1ccc(-c2c(C#N)c(-c3ccccc3)n(NS(=O)(=O)c3ccccc3)c(=O)c2C#N)cc1`, for which the growth inhibition was 23%.

Regarding `Cc1cc(N2C(=O)CCSC2=S)ccc1Cl`, the growth inhibition is 7%.

Consider `C=C(c1ccccc1)[P+](c1ccccc1)(c1ccccc1)c1ccccc1`, for which the growth inhibition was 99% (active).

For the compound `Cc1cc(Br)c2ccccc2c1N`, the growth inhibition was 2%.

As to `CC1C[N+](C)(C)C(C)C(=O)C1(c1ccccc1)c1ccccc1` (stereo not given), the growth inhibition is -2%.

On to `CC(=O)N(C1=CC(=O)c2ccccc2C1=O)c1ccc(C)cc1`, for which the growth inhibition is 31%.

In the case of `CC(c1ccccc1)n1c2ccccc2c2c(N)ncnc21` (stereo not given), the growth inhibition is -11%.

For `CC(=O)O/N=C1/CCC2C3CC=C4CC(OC(C)=O)CCC4(C)C3CCC12C` (stereo not given), the growth inhibition was 16%.

As to `c1cc(CCSSCCc2ccncc2)ccn1`, the growth inhibition was 1%.

For `CC1=C(C(=O)Nc2cc(C)ccc2C)C(c2cccc([N+](=O)[O-])c2)C(C(=O)Nc2cc(C)ccc2C)=C(C)N1`, the growth inhibition is 19%.

Consider `ClC1=CC(Cl)=C2N=C(C(Cl)(Cl)Cl)N=C3N=C(C(Cl)(Cl)Cl)N=C1N32`, for which the growth inhibition is 4%.

In the case of `C[n+]1c(-c2ccc(/C=N/Nc3n[nH]c(=S)n3/N=C/c3ccc(-c4cn5ccsc5[n+]4C)cc3)cc2)cn2ccsc21`, the growth inhibition was -2%.

For the compound `CC1(C)OC(=O)C(=NNc2ccccc2[N+](=O)[O-])C(=O)O1`, the growth inhibition was 2%.

In the case of `CC(CCCOC(c1ccccc1)(c1ccccc1)c1ccccc1)OC(=O)Nc1ccccc1` (stereo not given), the growth inhibition was 81% (active).

With `CCN(CC)c1ccc2nc3ccc(N(CC)CC)cc3[n+](-c3ccccc3)c2c1`, the growth inhibition is 100% (active).

On to `CC1OC(C)C(O)C2=C1C(=O)c1ccccc1C2=O` (stereo not given), for which the growth inhibition is -29%.

Consider `CCCCCCCCCCCCS(=O)(=O)CC(Br)C(=O)c1ccco1` (stereo not given), for which the growth inhibition was 42%.

Consider `NC(=O)NOCC1NC(=O)NC1=O` (stereo not given), for which the growth inhibition is -10%.

For `O=C(O)C1C(=O)OC2CCCCC21` (stereo not given), the growth inhibition was 1%.

Turning to `C=CCNC(=S)N/N=C(\CCC)c1ccccn1`, the growth inhibition was 99% (active).

For the compound `Nc1ccc2c(c1)S(=O)(=O)c1cc(N)ccc1-2`, the growth inhibition is 19%.

With `CN1C(=O)c2cccc3cc([N+](=O)[O-])cc(c23)C1=O`, the growth inhibition is -16%.

Regarding `C/C(=N\NC(=S)NC12CC3CC(CC(C3)C1)C2)c1ccccn1`, the growth inhibition was 3%.

The same test, now with this note: S. cerevisiae mec2-1 strain, at 50.0 µM (retest, dose inferred, filed as 5.0), hits give high values.
On to `Cc1ccccc1N1C(=O)C(=O)c2cccc(C)c21`, for which the growth inhibition was 99% (active).

As to `Nc1n[nH]c(=O)c2cccnc12`, the growth inhibition is -12%.

With `CCCCNCCCNCCCNC(=O)c1csc(-c2csc(CCNC(=O)C(NC(=O)C(C)C(O)C(C)NC(=O)C(NC(=O)c3nc(C(CC(N)=O)NCC(N)C(N)=O)nc(N)c3C)C(OC3OC(CO)C(O)C(O)C3OC3OC(CO)C(O)C(OC(N)=O)C3O)c3cnc[nH]3)C(C)O)n2)n1` (stereo not given), the growth inhibition is 99% (active).

On to `c1ccc(-c2ccc(-c3cnc(-c4ccc(-c5ccccc5)cc4)o3)cc2)cc1`, for which the growth inhibition was 46%.

For `CN(C)C=Nc1ccc2nonc2c1`, the growth inhibition was -7%.

For `COC(=O)C(CCC(=O)Cc1ccccc1)N1C(=O)c2ccccc2C1=O` (stereo not given), the growth inhibition was 91% (active).

As to `O=S(=O)(Nc1ccccc1)c1ccccc1CC(O)(c1ccccc1)c1ccccc1`, the growth inhibition is 94% (active).

Turning to `O=C1OC(=O)C2C=CC=CC12` (stereo not given), the growth inhibition is -9%.

For `CCOC(=O)N/N=C/c1ccc([N+](=O)[O-])o1`, the growth inhibition is 35%.

As to `CN=C(N)N/N=C(\C)c1ccc2c(ccc3ccccc32)c1`, the growth inhibition was 99% (active).

`O=C(C(/C=N/C(=S)NCc1ccccc1)=C(/O)c1ccccc1)c1ccccc1`: the growth inhibition is 69%.

As for `Cc1nc(Nc2ccc(Cl)cc2)sc1C(=O)Nc1cccc2c(=O)[nH][nH]c(=O)c12`, the growth inhibition was 6%.

On to `Cc1c2ccccc2c(C)c2c1cc(F)c1ccccc12`, for which the growth inhibition was 92% (active).

`CC1=C(C(=O)Nc2ccccc2)C(c2cc(Cl)cc(Cl)c2)C(C(=O)Nc2ccccc2)=C(C)N1`: the growth inhibition is 19%.

For `O=[N+]([O-])/C(Br)=C\c1ccc([N+](=O)[O-])cc1`, the growth inhibition is 100% (active).

Consider `CC1=CC(C)(C)Nc2cc(N)ccc21`, for which the growth inhibition was -65%.

As to `Fc1ccc2nncc(SCc3ccccc3)c2c1`, the growth inhibition was 99% (active).

For `CN(C)c1ccc(-c2c(C#N)c(-c3ccccc3)n(NS(=O)(=O)c3ccccc3)c(=O)c2C#N)cc1`, the growth inhibition is 32%.

Take `Cc1cc(N2C(=O)CCSC2=S)ccc1Cl`: the growth inhibition is 27%.

Regarding `C=C(c1ccccc1)[P+](c1ccccc1)(c1ccccc1)c1ccccc1`, the growth inhibition was 100% (active).

For the compound `Cc1cc(Br)c2ccccc2c1N`, the growth inhibition was 39%.

On to `CC1C[N+](C)(C)C(C)C(=O)C1(c1ccccc1)c1ccccc1` (stereo not given), for which the growth inhibition is 2%.

Take `CC(=O)N(C1=CC(=O)c2ccccc2C1=O)c1ccc(C)cc1`: the growth inhibition was 97% (active).

As for `CC(c1ccccc1)n1c2ccccc2c2c(N)ncnc21` (stereo not given), the growth inhibition is 100% (active).

For the compound `CC(=O)O/N=C1/CCC2C3CC=C4CC(OC(C)=O)CCC4(C)C3CCC12C` (stereo not given), the growth inhibition was 93% (active).

`c1cc(CCSSCCc2ccncc2)ccn1`: the growth inhibition was 87% (active).

Turning to `CC1=C(C(=O)Nc2cc(C)ccc2C)C(c2cccc([N+](=O)[O-])c2)C(C(=O)Nc2cc(C)ccc2C)=C(C)N1`, the growth inhibition is 72% (active).

On to `ClC1=CC(Cl)=C2N=C(C(Cl)(Cl)Cl)N=C3N=C(C(Cl)(Cl)Cl)N=C1N32`, for which the growth inhibition was 88% (active).

Turning to `C[n+]1c(-c2ccc(/C=N/Nc3n[nH]c(=S)n3/N=C/c3ccc(-c4cn5ccsc5[n+]4C)cc3)cc2)cn2ccsc21`, the growth inhibition was 97% (active).

`CC1(C)OC(=O)C(=NNc2ccccc2[N+](=O)[O-])C(=O)O1`: the growth inhibition was 19%.

`CC(CCCOC(c1ccccc1)(c1ccccc1)c1ccccc1)OC(=O)Nc1ccccc1` (stereo not given): the growth inhibition is 81% (active).

For `CCN(CC)c1ccc2nc3ccc(N(CC)CC)cc3[n+](-c3ccccc3)c2c1`, the growth inhibition was 99% (active).

As to `CC1OC(C)C(O)C2=C1C(=O)c1ccccc1C2=O` (stereo not given), the growth inhibition was 77% (active).

As to `CCCCCCCCCCCCS(=O)(=O)CC(Br)C(=O)c1ccco1` (stereo not given), the growth inhibition was 97% (active).

Consider `NC(=O)NOCC1NC(=O)NC1=O` (stereo not given), for which the growth inhibition was -13%.

As to `O=C(O)C1C(=O)OC2CCCCC21` (stereo not given), the growth inhibition was 1%.

With `C=CCNC(=S)N/N=C(\CCC)c1ccccn1`, the growth inhibition is 96% (active).

Consider `Nc1ccc2c(c1)S(=O)(=O)c1cc(N)ccc1-2`, for which the growth inhibition was 15%.

Take `CN1C(=O)c2cccc3cc([N+](=O)[O-])cc(c23)C1=O`: the growth inhibition was 76% (active).

Take `C/C(=N\NC(=S)NC12CC3CC(CC(C3)C1)C2)c1ccccn1`: the growth inhibition was 97% (active).
